From PMC13541613, “GHT-SELEX demonstrates unexpectedly high intrinsic sequence specificity and complex DNA binding of many human transcription factors” come the findings set out here.

The target of the test is ZNF721 full-length (Homo sapiens, UniProt Q8TF20-2 1-923). Put plainly: HT-SELEX; 20 mM HEPES pH 7, 140 mM KCl, 5 mM NaCl, 1 mM K2HPO4, 2 mM MgSO4, 100 uM EGTA, ZnSO4, 0.1% Tween20; room temperature, 1 h; high values mean tight binding. As to conditions: protein: ivt; tags: eGFP (N-terminal); dsDNA, one strand shown. An outline of the steps: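 Full-length or DNA-binding-domain forms of a tagged transcription factor were produced in HEK293 lysate or cell-free extract and immobilised on beads. Incubation with a randomized 40-base DNA library ran for 1 h at room temperature in HEPES/KCl low-stringency buffer with Tween20, after which bound DNA was washed, heat-eluted, PCR-amplified over successive cycles and Illumina-sequenced. Binding strength is given as the relative k-mer count in selected reads, higher for tighter binding.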
Chain of ZNF721 full-length (Q8TF20 other isoform, or with tags, fused parts or gaps): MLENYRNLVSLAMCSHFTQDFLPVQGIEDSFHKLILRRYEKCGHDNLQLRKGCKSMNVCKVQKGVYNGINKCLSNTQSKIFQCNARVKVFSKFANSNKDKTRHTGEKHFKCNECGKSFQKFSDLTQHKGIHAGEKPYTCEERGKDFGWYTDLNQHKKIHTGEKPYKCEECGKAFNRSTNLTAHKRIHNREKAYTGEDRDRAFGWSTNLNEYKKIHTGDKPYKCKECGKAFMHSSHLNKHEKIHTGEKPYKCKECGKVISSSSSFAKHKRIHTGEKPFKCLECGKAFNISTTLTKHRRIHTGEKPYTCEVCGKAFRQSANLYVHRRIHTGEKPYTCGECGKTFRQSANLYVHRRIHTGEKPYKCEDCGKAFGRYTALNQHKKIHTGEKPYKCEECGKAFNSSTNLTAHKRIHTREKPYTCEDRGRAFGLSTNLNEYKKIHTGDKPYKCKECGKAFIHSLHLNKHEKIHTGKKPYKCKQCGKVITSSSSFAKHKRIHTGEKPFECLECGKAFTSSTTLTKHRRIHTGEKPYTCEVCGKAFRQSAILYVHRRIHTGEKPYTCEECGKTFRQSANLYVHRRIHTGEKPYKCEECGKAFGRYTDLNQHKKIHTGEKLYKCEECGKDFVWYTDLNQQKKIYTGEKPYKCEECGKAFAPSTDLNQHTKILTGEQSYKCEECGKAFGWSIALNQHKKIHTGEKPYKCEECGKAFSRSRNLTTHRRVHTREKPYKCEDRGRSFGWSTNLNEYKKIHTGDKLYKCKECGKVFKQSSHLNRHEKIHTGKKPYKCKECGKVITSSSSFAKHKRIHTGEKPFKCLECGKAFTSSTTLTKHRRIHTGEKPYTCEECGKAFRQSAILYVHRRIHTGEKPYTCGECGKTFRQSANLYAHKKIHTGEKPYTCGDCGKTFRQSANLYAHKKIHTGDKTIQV
CCCCCCGCAC registered a binding signal of 0.115 relative 10-mer count.
The sequence GCCCCACCGC returned a binding signal of 0.104 relative 10-mer count.
Regarding GCCCCCCTCC, the binding signal amounted to 0.128 relative 10-mer count.
The value for CCGCCCACCA was 0.143 relative 10-mer count; that for CCACCTCCCC was 0.278 relative 10-mer count; that for CCCAAAAAAA was 0.149 relative 10-mer count.
On to CAGCATACCC, for which the binding signal turned out to be 0.596 relative 10-mer count.
The value for AGGGGGGCGG was 0.108 relative 10-mer count; that for CCCTCCCTCC was 0.178 relative 10-mer count; that for AAAAAAAAAA was 0.186 relative 10-mer count.
The value for CGCCCCCCAC was 0.156 relative 10-mer count; that for CCCCTCGCCC was 0.161 relative 10-mer count.
The value for AAAAAAAAGA was 0.116 relative 10-mer count; that for CCCACCATCC was 0.152 relative 10-mer count.
AGGGGTGGGG gave a binding signal of 0.2 relative 10-mer count.
With CGAAAAAAGC, the binding signal was 0.221 relative 10-mer count.
The value for ATAGCTTCAT was 0.118 relative 10-mer count; that for CTCCCCCCCA was 0.117 relative 10-mer count; that for CCCTCTCCCC was 0.11 relative 10-mer count.
The sequence ACCTCCCACC showed a binding signal of 0.113 relative 10-mer count.
As to GCCCCCTCCC, the binding signal is 0.134 relative 10-mer count.
CTCCCCCCTC showed a binding signal of 0.108 relative 10-mer count.
The value for CCCTCCCCCG was 0.145 relative 10-mer count.
Turning to CCCCTCTCCC, the binding signal amounted to 0.107 relative 10-mer count.
Consider CCACCCACAC, for which the binding signal came to 0.152 relative 10-mer count.
The value for CGCCCCGCCC was 0.139 relative 10-mer count; that for ACCCCCCTCC was 0.142 relative 10-mer count; that for GTGGGTGGGA was 0.137 relative 10-mer count.
Regarding CCCCCCCGAC, the binding signal stood at 0.115 relative 10-mer count.
Sequence AGCTTTTTTC came in with a binding signal of 0.449 relative 10-mer count.
The value for GCCCCCCCCA was 0.107 relative 10-mer count; that for ACCACCCGCC was 0.125 relative 10-mer count; that for CCCCCCGTCC was 0.134 relative 10-mer count.
The value for GCCCCCCCAC was 0.112 relative 10-mer count; that for CCCCCTCCCG was 0.114 relative 10-mer count; that for AGTGTTTCCA was 0.13 relative 10-mer count.
The sequence CCCGCCTCCC gave a binding signal of 0.183 relative 10-mer count.
With GGGTGGGTGA, the binding signal amounted to 0.104 relative 10-mer count.
The value for CCCCACCCAC was 0.337 relative 10-mer count; that for AAAGCAGCGT was 0.371 relative 10-mer count.
